# Assay outcomes (PubChem)
# This is a sample that favours compounds with a hit; in the whole collection about 22% have one here.
# LmPK inh – inhibitors of Leishmania mexicana pyruvate kinase; purified LmPK, Kinase-Glo ATP luminescence, 1 h; Potency, µM (titrated, usually from 57.5 µM), inactives show at the highest dose activity change, negative = inhibition, most hits filed as inhibitors; 290,000 compounds, 0.37% hits; also: potency is read from the fitted curve at half-maximal effect; % is scaled to controls: 0 for no effect and ±100 for the full control effect
# Target sequence (Q27686 whole entry, looked up): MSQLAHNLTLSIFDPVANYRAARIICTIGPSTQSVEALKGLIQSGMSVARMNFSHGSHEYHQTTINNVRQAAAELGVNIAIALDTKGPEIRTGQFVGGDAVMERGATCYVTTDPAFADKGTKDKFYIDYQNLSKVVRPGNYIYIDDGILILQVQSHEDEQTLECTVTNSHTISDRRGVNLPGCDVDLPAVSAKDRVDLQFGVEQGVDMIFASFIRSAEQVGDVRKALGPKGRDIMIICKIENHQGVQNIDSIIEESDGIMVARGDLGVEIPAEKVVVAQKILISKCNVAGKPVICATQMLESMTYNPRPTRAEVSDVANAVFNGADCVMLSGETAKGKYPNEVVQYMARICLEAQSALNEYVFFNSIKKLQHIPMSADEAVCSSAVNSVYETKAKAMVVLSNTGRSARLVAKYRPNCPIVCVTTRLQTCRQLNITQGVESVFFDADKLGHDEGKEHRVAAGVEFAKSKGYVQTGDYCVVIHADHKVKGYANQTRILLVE
#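 qHTS format; LmPK 0.1 nM; substrates PEP 0.5 mM and ADP 0.1 mM. One-hour room-temperature incubation, then coupled luciferase luminescence; 0.5 nM enzyme wells mark activation.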
# Pf growth 48h – inhibits P. falciparum growth in the first generation, 48 h | AID 504832 | 310,000 compounds, 5.9% hits | Potency, µM (highest dose often 28.7 µM), for the others: at the highest dose activity change, negative = inhibition, usual class: inhibitors | P. falciparum luciferase growth in erythrocytes, 48 h; also: potency is read from the fitted curve at half-maximal effect; % is scaled to controls: 0 for no effect and ±100 for the full control effect
#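 In quantitative HTS format, infected erythrocytes bearing luciferase-reporter parasites were treated for a single generation at 37 C. Luminescence after adding detection reagent served as the growth measure.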
# Shiga inhibitor – blocks Shiga toxin action in Vero cells. Vero cells, Shiga toxin protein synthesis inhibition reporter. inhibition, % at 38.7 µM. 290,000 compounds, 9.2% hits. AID 2315; in the data active = inhibition mostly above about 28%, no sharp cut-off; inactive = mostly below about 43%; also: 0% is about no effect
# CHX counter – affects cycloheximide protein synthesis inhibition readout, counter-screen. cell reporter, cycloheximide protein synthesis inhibition counterscreen. max response, %. 300,000 compounds, 12% hits. AID 2314; in the data active = max response mostly above about 13%, no sharp cut-off; inactive = mostly below about 14%; also: read at 38.3 µM for the half of the compounds with a filed dose; 0% is about no effect
# Pf growth 96h – inhibits malaria parasite growth, 96 h; P. falciparum luciferase reporter growth, 96 h; Potency, µM (doses to about 28.7 µM), for the others: at the top dose activity change, negative = inhibition, hits mostly inhibitors; 320,000 compounds, 6.9% hits; also: potency is read from the fitted curve at half-maximal effect; % is scaled to controls: 0 for no effect and ±100 for the full control effect
#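 Plates of compound plus infected erythrocytes (2% hematocrit, 0.05% parasitemia final) incubate 96 hours, 37 C, 5% CO2. Detection reagent added; reduced luminescence from the parasites' luciferase reporter flags inhibition.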
# * hit, by the source's call; ? = inconclusive; . = no result shown; [ ] = remark or other dose. Unless noted, calls follow the shape of the dose curve; as a rule, active = well fitted inhibition curve with a large enough effect; inconclusive = small, poorly fitted or top-dose-only effect, or another doubt; inactive = no such curve, though single readings can be large or run the other way.
SMILES,LmPK inh,Pf growth 48h,Shiga inhibitor,CHX counter,Pf growth 96h
Cc1cccc(CN2CCN(C(=O)CN(C)C(C)C(=O)Nc3ccc(C(N)=O)cc3)CC2)c1 (configuration not stated),.,-16%,.,.,-16%
O=C(NNc1nc(-c2ccccc2)cs1)c1ccco1,2%,12µM*,23,12*,1.5µM*
O=C(NCCc1ccccc1)c1ccc(NCC2CCCO2)c([N+](=O)[O-])c1 (configuration not stated),8%,87%,117*,43*,27%
O=C(N/N=C/c1ccc[nH]1)c1ccc([N+](=O)[O-])cc1,-3%,32%,17,20*,?
CCOc1ccc(S(=O)(=O)Nc2ccc3c(c2)OCO3)c2cccnc12,2%,?,19,23*,?
Cc1c(C(=O)NC2CCOC2)oc2c(F)cccc12 (configuration not stated),-6%,45%,114*,71*,?
CC(=O)Nc1ccc(NC(=O)CSc2nnc(-c3cccs3)n2C)cc1,0%,7%,-11,-4,13%
Cc1cc(NC(=NC2CC2)c2ccccc2F)n(-c2ccccc2)n1,-4%,?,-13,-1,0%
O=C(c1cc(-c2ccccc2)on1)N1CCN(C(=O)c2ccco2)CC1,-7%,33%,38,19*,1%
COc1ccc(OC)c(-c2nc3cc4ccccc4cc3nc2-c2ccccc2)c1,4%,?,1,-6,?
CCCNC(=O)COc1ccc(S(=O)(=O)Nc2ccc(C)cc2)cc1,8%,?,-4,5,.
O=C(COC(=O)c1ccco1)c1ccc2ccccc2c1,2%,21%,124,56*,.
O=C(NNC1CC(=O)N(c2ccc(Br)cc2)C1=O)c1cccs1 (configuration not stated),3%,16%,35*,14,59%
Cc1onc(-c2c(F)cccc2Cl)c1C(=O)N1CCCC1,.,-1%,.,.,57%
Cc1cc(C(=O)N/N=C/c2ccncc2)c(C)o1,?,6%,17,11,51%
Cc1ccc(C(=O)N/N=C2\CCc3ccccc32)c(C)c1,-11%,166%,152*,63*,?
CCCNC(=O)OCCC12CC3CC(CC(C3)C1)C2,2%,18%,25*,59*,67%
Cc1cc(NC(=O)CCc2ccccc2)c([N+](=O)[O-])cc1C,3%,32%,-2,36*,0%
CCOC(=O)c1sc(NC(=O)C2CC2)cc1C,3%,?,38*,15*,?
CCC(C)(C)c1ccc(Oc2cccc(C(=O)O)c2)cc1,9%,54%,163*,39*,83%
COC(=O)c1ccc([C@@H]2C[C@H]3CN(Cc4cccnc4)C(=O)[C@]34CCCN24)cc1,-4%,?,-15,-3,10µM*
CN(CC(=O)Nc1ccc(Cl)c(C(F)(F)F)c1)C(=O)c1cccc(N2C(=O)CCC2=O)c1,.,-23%,.,.,?
Cc1ccc(-c2nnc(N)s2)cc1,-5%,69%,66*,43*,-20%
CC(=O)Nc1ccn(C2OC(C(COC(C)=O)NC(=O)C(CCCCNC(=O)OCc3ccccc3)NC(=O)OC(C)(C)C)C(OC(C)=O)C2OC(C)=O)c(=O)n1 (configuration not stated),.,.,-5,6,.
Cc1ccccc1/C(N)=N/OC(=O)c1cccs1,?,10%,61*,27*,64%
CCCOc1ccc2ccccc2c1/C=N/n1c(C)nnc1-n1nc(C)cc1C,4%,?,-6,-5,3%
Cc1cc(C(=O)COc2ccc(F)cc2Br)c(C)n1C,2%,-16%,63,30*,-6%
CN1C(=O)NC(c2cccc([N+](=O)[O-])c2)C2=C1CCCC2=O (configuration not stated),2%,-19%[0.00184 µM],-2,-11,2%
CCOc1ccccc1N(CC(=O)NCc1ccco1)C(=O)CCC(=O)Nc1nccs1,-8%,-25%,-5,-6,23%
